High-throughput results as filed in PubChem BioAssay.
IDE exosite FP – insulin-degrading enzyme (human) exo-site inhibition; P14735; purified IDE, FL-6b probe fluorescence polarization; active compounds read low; z-score at 20 µM; 17,000 compounds, 6.3% hits;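 active = z-score of -3 or lower, meaning strong loss of probe binding signal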;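 also: His-tagged human IDE residues 42-1019 made in E. coli with 30 nM FL-6b probe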
Target sequence (P14735 42-1019 limits assumed): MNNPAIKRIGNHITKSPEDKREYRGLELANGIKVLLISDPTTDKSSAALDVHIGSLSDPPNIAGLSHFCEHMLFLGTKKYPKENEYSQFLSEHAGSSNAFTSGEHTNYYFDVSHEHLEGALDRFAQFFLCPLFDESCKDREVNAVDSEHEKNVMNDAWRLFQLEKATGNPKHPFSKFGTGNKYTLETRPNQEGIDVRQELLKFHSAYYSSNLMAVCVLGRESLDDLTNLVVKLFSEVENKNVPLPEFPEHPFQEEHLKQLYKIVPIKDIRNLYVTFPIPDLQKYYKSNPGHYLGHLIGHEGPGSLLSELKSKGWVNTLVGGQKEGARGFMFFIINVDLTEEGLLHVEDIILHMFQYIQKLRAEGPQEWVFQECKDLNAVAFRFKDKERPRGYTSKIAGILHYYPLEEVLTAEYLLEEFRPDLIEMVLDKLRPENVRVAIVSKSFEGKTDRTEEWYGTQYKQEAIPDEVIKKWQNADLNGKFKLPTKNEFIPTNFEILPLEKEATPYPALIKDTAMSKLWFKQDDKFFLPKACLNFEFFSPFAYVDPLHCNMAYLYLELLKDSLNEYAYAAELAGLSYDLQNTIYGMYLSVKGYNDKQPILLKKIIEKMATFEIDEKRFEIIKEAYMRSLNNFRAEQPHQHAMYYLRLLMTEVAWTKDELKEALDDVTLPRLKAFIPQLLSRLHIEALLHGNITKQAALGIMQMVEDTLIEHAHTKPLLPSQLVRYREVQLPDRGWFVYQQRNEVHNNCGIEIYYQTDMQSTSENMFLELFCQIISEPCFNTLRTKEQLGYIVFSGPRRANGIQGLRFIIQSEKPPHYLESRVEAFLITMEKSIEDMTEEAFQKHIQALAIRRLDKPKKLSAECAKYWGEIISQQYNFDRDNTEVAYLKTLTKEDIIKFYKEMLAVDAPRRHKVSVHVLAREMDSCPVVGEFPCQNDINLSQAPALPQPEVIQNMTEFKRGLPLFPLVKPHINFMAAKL
Numbers stand for hits; n = inactive; ! = a repeat was not active. Shown is part of a subset that was picked to be rich in hits.

SMILES | IDE exosite FP
Cc1ccc(-c2ccc([C@H]3[C@@H](CO)N4CCCCN(C(=O)Nc5ccccc5)C[C@@H]34)cc2)cc1 | n
O=C(Nc1ccccc1F)N[C@@H]1CC[C@@H](CCNC(=O)C2CC2)O[C@@H]1CO | n
CC(C)NC(=O)N1CCCCN2[C@H](CO)[C@@H](c3ccc(Br)cc3)[C@@H]2C1 | n
COCC(=O)N1CC(=O)N2[C@H](C1)[C@H](c1ccc(C#CCc3ccccc3)cc1)[C@@H]2CO | n
CCCC#Cc1ccc([C@@H]2[C@H](CO)N3CCCCN(S(=O)(=O)CC)C[C@@H]23)cc1 | -3
O=C(c1ccncc1)N1CC(=O)N2[C@H](C1)[C@H](c1ccc(-c3ccccc3F)cc1)[C@@H]2CO | n
CO[C@H]1CN(C)C(=O)c2ccc(NC(=O)c3cccc(F)c3)cc2OC[C@@H](C)NC[C@@H]1C | n
COc1ccc(C#Cc2ccc([C@@H]3[C@H](CO)N4C(=O)CN(C(=O)Nc5ccccc5F)C[C@@H]34)cc2)cc1 | n
COc1ccccc1-c1ccc(C2[C@H]3CNC[C@@H]2N3Cc2nccs2)cc1 (some centres undefined) | n
O=C(c1ccc(F)cc1)N1CC(=O)N2[C@H](CO)[C@@H](c3ccc(C#CC4CC4)cc3)[C@H]2C1 | n
COCC#Cc1ccc([C@@H]2[C@@H](CO)N3CCCCN(C(=O)NC4CCCC4)C[C@@H]23)cc1 | n
O=C(Nc1ccccc1F)N1CC(=O)N2[C@H](C1)[C@@H](c1ccc(C#Cc3ccccc3)cc1)[C@@H]2CO | n
CCCNC(=O)N1CC2(C1)[C@@H](c1ccccc1)[C@@H](CO)N2C(=O)c1cccnc1 | n
COc1cccc(-c2ccc(C3[C@@H]4CN(S(=O)(=O)c5ccccc5C)C[C@H]3N4)cc2)c1 (some centres undefined) | n
O=C([C@@H]1[C@@H](CO)[C@@H]2Cn3c(ccc(-c4ccc(F)cc4)c3=O)[C@@H]2N1Cc1cocn1)N1CCCCC1 | n
O=C(Nc1ccccc1F)N1CC(=O)N2[C@H](CO)[C@H](c3ccc(C#CC4CC4)cc3)[C@H]2C1 | n
O=C(Nc1cccc(F)c1)N1C[C@@H]2N[C@H](C1)C2c1ccc(-c2cccnc2)cc1 (some centres undefined) | n
O=C(C1CCOCC1)N1CC(=O)N2[C@H](CO)[C@@H](c3ccc(-c4ccccc4F)cc3)[C@H]2C1 | n
CCCC#Cc1ccc([C@@H]2[C@H](CO)N3CCCCN(C(=O)NC4CCCC4)C[C@@H]23)cc1 | -5.2
Cc1ccc(-c2ccc([C@H]3[C@H](CO)N4C(=O)CN(C(=O)c5ccncc5)C[C@@H]34)cc2)cc1 | -3.2
O=C(C1CCCCC1)N1CC(=O)N2[C@H](C1)[C@H](c1ccc(-c3cccnc3)cc1)[C@@H]2CO | n
CCCC(=O)Nc1ccc2c(c1)C(=O)N(C)C[C@H](OC)[C@@H](C)CN(C(=O)c1ccccn1)[C@H](C)CO2 | n
CO[C@@H]1CN(C)C(=O)c2cc(NC(=O)c3ccc(Oc4ccccc4)cc3)ccc2OC[C@H](C)NC[C@@H]1C | -7.97
O=C(Cc1ccccn1)N[C@H]1CC[C@H](CCNS(=O)(=O)c2cccc(F)c2)O[C@H]1CO | n
COc1ccccc1-c1ccc([C@@H]2[C@@H](CO)N3CCCCN(Cc4ccncc4)C[C@@H]23)cc1 | -6.8
SMILES | IDE exosite FP
COc1ccccc1-c1ccc([C@H]2[C@H](CO)N3CCCCN(S(=O)(=O)c4cn(C)cn4)C[C@@H]23)cc1 | n
O=C(C1CCOCC1)N1C[C@@H]2N[C@H](C1)C2c1ccc(-c2cccc(F)c2)cc1 (some centres undefined) | n
COc1ccc(C#Cc2ccc([C@H]3[C@H]4CN(Cc5ccncc5)CCCCN4[C@H]3CO)cc2)cc1 | n
CCC(=O)N1CC(=O)N2[C@H](CO)[C@H](c3ccc(-c4cccnc4)cc3)[C@@H]2C1 | n
O=S(=O)(Cc1ccccc1)N1CCCCN2[C@H](C1)[C@H](c1ccc(C#Cc3ccccc3)cc1)[C@@H]2CO | n
O=C(Nc1ccccc1F)N1CC(=O)N2[C@@H](CO)[C@@H](c3ccc(C#Cc4ccccc4)cc3)[C@@H]2C1 | -5.84
O=C(Nc1ccccc1)N1CCCCN2[C@H](C1)[C@@H](c1ccc(C#CC3CC3)cc1)[C@@H]2CO | n
COc1cccc(-c2ccc([C@H]3[C@H](CO)N4C(=O)CN(C(=O)CN5CCOCC5)C[C@@H]34)cc2)c1 | -3.36
O=C(c1ccncc1)N1CC(=O)N2[C@H](CO)[C@@H](c3ccc(-c4ccccc4F)cc3)[C@@H]2C1 | n
COc1cccc(NC(=O)N2CC(=O)N3[C@H](C2)[C@@H](c2ccc(C4=CCCC4)cc2)[C@@H]3CO)c1 | n
COc1cccc(-c2ccc([C@@H]3[C@H](CO)N4CCCCN(C(=O)c5ccc(F)cc5)C[C@@H]34)cc2)c1 | n
CC(C)CC#Cc1ccc([C@@H]2[C@@H](CO)N3C(=O)CN(C(=O)NC(C)C)C[C@@H]23)cc1 | n
CCC(=O)N1CC(=O)N2[C@@H](CO)[C@H](c3ccc(-c4cccnc4)cc3)[C@@H]2C1 | n
COc1ccccc1S(=O)(=O)N1C[C@@H]2N[C@H](C1)C2c1ccc(-c2cccnc2)cc1 (some centres undefined) | n
CN(C)CC#Cc1ccc([C@@H]2[C@H](CO)N3CCCCN(C(=O)C4CCC4)C[C@@H]23)cc1 | n
N#C[C@H]1[C@@H](c2ccccc2-c2cccc(F)c2)[C@@H](CO)N1C(=O)CN1CCOCC1 | n
N#C[C@@H]1[C@@H](c2ccc(-c3ccccc3)cc2)[C@H](CO)N1C(=O)Cc1ccccc1 | n
CO[C@@H]1CN(C)C(=O)c2cc(NC(=O)c3cnccn3)ccc2OC[C@H](C)NC[C@@H]1C | n
CC(C)NC(=O)N1CCCCN2[C@H](CO)[C@@H](c3ccc(C#Cc4ccccc4)cc3)[C@H]2C1 | -9.2
O=C(NC1CCCC1)N1CCCCN2[C@H](C1)[C@H](c1ccc(-c3ccccc3)cc1)[C@@H]2CO | n
CC(C)NC(=O)N1CCCCN2[C@H](CO)[C@H](c3ccc(C#Cc4ccccc4)cc3)[C@H]2C1 | -5
O=C1CN(Cc2ccccc2)C[C@@H]2[C@H](c3ccc(Br)cc3)[C@@H](CO)N12 | n
C[C@@H]1CN([C@H](C)CO)C(=O)CCCn2nncc2CO[C@@H]1CN(C)C(=O)Nc1ccc(-c2cccs2)cc1 | n
O=C1CN(S(=O)(=O)c2ccccc2)C[C@@H]2[C@H](c3ccc(C4=CCCC4)cc3)[C@@H](CO)N12 | n
O=C(C1CCOCC1)N1CC(=O)N2[C@H](CO)[C@@H](c3ccc(-c4ccccc4F)cc3)[C@@H]2C1 | -4.83
O=C(Nc1ccccc1F)N1CC(=O)N2[C@H](CO)[C@@H](c3ccc(-c4ccccc4)cc3)[C@@H]2C1 | -6
CC(C)CC#Cc1ccc([C@H]2[C@@H](CO)N3CCCCN(C(=O)NC4CCCC4)C[C@@H]23)cc1 | n
